# Rows were chosen to be rich in hits. Some 2.2% of all compounds tested hit in one or more screens of this group.
# APP 5UTR inh = APP translation inhibition; 190,000 compounds, 0.82% hits; SH-SY5Y APP 5'UTR-luciferase reporter, luminescence; inhibition, % at 2 µM;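 active = inhibition above a set limit, derived from the sample mean plus 3 SD, cut at about 45% in these data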
# Ba/F3 V617F tox = loss of viability in JAK2V617F-driven Ba/F3 cells; Ba/F3 EpoR-JAK2V617F viability, ATP luminescence; inhibition, % at 5.6 µM; 220,000 compounds, 1.1% hits;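 active = inhibition above the campaign mean plus 3 SD over all tested compounds, cut at about 24% in these data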;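 also: cytokine-independent growth of Ba/F3 cells driven by EpoR plus mutant JAK2; 0% = DMSO-treated cells and 100% = JAK inhibitor I control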
# KLF5 inhibitor = kruppel-like factor 5 inhibition; DLD-1 KLF5 promoter-luciferase reporter, luminescence; inhibition, % at 5 µM; 290,000 compounds, 0.23% hits;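 active = inhibition above a per-plate limit of that plate's mean compound inhibition plus 3 SD, cut at about 60% in these data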;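 also: 0% = DMSO wells and 100% = LY294002 at 200 µM; higher means less KLF5 promoter-driven luciferase light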
# BaF3 tox = reduces parental Ba/F3 cell viability, JAK2V617F counter-screen; CellTiter-Glo ATP luminescence; inhibition, % at 5.6 µM; 220,000 compounds, 1.1% hits; AID 1486;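 active = inhibition above a per-campaign cutoff, the mean inhibition of all tested compounds plus 3 SD, cut at about 27% in these data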;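 also: 0% = DMSO wells and 100% = JAK Inhibitor I control wells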
# IEC-6 tox = counter-screen for KLF5 inhibitors: cytotoxicity in IEC-6 cells; 290,000 compounds, 0.78% hits; IEC-6 cytotoxicity, luminescence viability; AID 1825; inhibition, % at 5 µM; in the data active = inhibition above about 22%;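 also: 0% = plate median of test compound wells and 100% = cytotoxic reference compound wells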
# aSyn 5UTR inh = MLPCN primary screen, SNCA 5' untranslated region; alpha-synuclein 5'UTR reporter, inhibitor activity; inhibition, % (tested at 7.5 µM); 300,000 compounds, 0.82% hits; in the data active = inhibition above about 60%;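 also: H4 neuroglioblastoma cells stably carrying SNCA 5'UTR luciferase fusion; 0% = DMSO wells and 100% = positive control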
# The depositor's hits bear a star; . = not tested or not shown.
SMILES,APP 5UTR inh,Ba/F3 V617F tox,KLF5 inhibitor,BaF3 tox,IEC-6 tox,aSyn 5UTR inh
COc1ccc(Nc2nc(N3CCCCC3)c3ccccc3n2)cc1,-8,7,-5,35*,5,-13
O=C(c1ccc2c(c1)N(Cc1ccccc1)C(=O)CS2)N1CCOCC1,-8,-4,-9,-1,-4,10
O=C1c2ccccc2C(=O)N1C/C=C/c1ccccc1,6,5,1,8,-4,-8
CC1=NN(C(N)=S)C(=O)C1N=Nc1ccc(O)cc1 (configuration not stated),9,37*,-38,58*,7,-47
c1ccc(-c2cn3nc(-c4ccccc4)sc3n2)cc1,.,.,.,.,.,101*
Cc1cc(OCC(=O)NC2CC(C)(C)NC(C)(C)C2)c(C)cc1Br,.,.,-16,.,1,8
COc1ccc(-c2ccc(CNCc3ccccn3)o2)cc1Cl,.,.,-52,.,-2,10
CNC(=O)C1CC(=O)N(c2ccc(OCC(=O)NCc3ccccc3)cc2)C1 (configuration not stated),.,.,13,.,-2,-15
C=CCNC(=S)/N=c1/ccccn1CCC,.,51*,-35,56*,0,12
c1ccc(-c2c[n+]3c(n2-c2ccccc2)CCC3)cc1,.,71*,-16,65*,-4,13
[O-][N+]12CC[N+]([O-])(CC1)c1ccccc12,-4,0,-14,4,5,-10
CCS(=O)c1ccccc1C(=O)O (configuration not stated),0,0,-36,-4,1,6
Cc1ccc2nc(-c3ccc(N)cc3)sc2c1,.,-4,32,3,2,90*
CCn1ccnc1CN1CCCCC1C(=O)Nc1ccc(Oc2cccnc2)cc1 (configuration not stated),.,.,2,.,9,-43
COc1cccc(OC)c1C(=O)NCCc1ccccc1,.,.,.,.,.,10
O=C(Nc1ccc(Br)cc1)c1cc2ccccn2n1,.,-3,-167,-4,-3,-117
COc1ccc(CCNS(=O)(=O)c2ccc(N3CCCC3=O)cc2)cc1,-5,-3,-42,3,-2,-19
Cc1onc(-c2c(Cl)cccc2Cl)c1C(=O)N/N=C(\N)COc1ccc(Cl)cc1,13,-1,-12,5,2,89*
Clc1ccc(CN2CCCCCCC2)cc1Cl,-6,-1,-16,-3,-10,-3
Cn1nc(CC(=O)N2CCN(c3ccccc3)CC2)c2ccccc2c1=O,-20,4,16,8,11,13
CCCC[C@@H](CNC)NC[C@H](NCCCCC1CCCCC1)C(C)C,.,.,-16,.,-4,-13
CCN(Cc1ccccc1)S(=O)(=O)c1ccc(C(=O)Nc2nnc(-c3ccccc3OC)o2)cc1,25,-2,-3,2,-5,67*
CCCOc1ccc2nc(NC(=O)OC)[nH]c2c1,86*,78*,60,75*,81*,84*
O=C1C=C(c2cccs2)C[C@H](c2ccccc2)[C@H]1n1nnc([N+](=O)[O-])n1,16,18,5,11,8,71*
Cc1ccc(C)c(Cn2c(O)c(N=NC(=S)Nc3ccccc3F)c3ccccc32)c1,14,2,8,0,-3,72*
SMILES,APP 5UTR inh,Ba/F3 V617F tox,KLF5 inhibitor,BaF3 tox,IEC-6 tox,aSyn 5UTR inh
COc1ccc(N2CCN(C(=O)CN3C(=O)C4CC=CCC4C3=O)CC2)cc1 (configuration not stated),1,-2,-1,-2,-6,15
Cn1nc(CC(=O)Nc2ccc3c(c2)OCCO3)c2ccccc2c1=O,5,48*,18,53*,8,16
CCc1ccccc1NC(=O)c1ccc(-c2csc(C)n2)cc1,.,.,-152,.,0,-143
Cc1cc(=O)[nH]c(N/N=C/c2cc(C)n(CC(F)(F)F)c2C)n1,.,76*,12,32*,0,-89
Cc1ccc(-c2nc3cnccn3c2Nc2ccc3c(c2)OCO3)o1,9,-4,-3,1,-7,20
CCCNC(=O)CSCc1nc(-c2ccc(SC)cc2)oc1C,-8,6,-28,6,1,-31
O=C(N/N=C/c1cc([N+](=O)[O-])ccc1O)c1ccc(COc2ccc3c(c2)CCC3)o1,.,.,26,.,7,87*
COc1ccc(-n2nc3c(c2NC(=O)CCCCl)CSC3)cc1,.,.,-18,.,2,-17

# Source: PubChem BioAssay (several laboratories)
